A647 fluor – A647 region autofluorescence; Compound fluorescence, A647 channel (570/671 nm), Tris buffer; max dye-equivalent concentration, M; 59,000 tested, under 10 active; AID 592;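 note: values scaled relative to a standard on each plate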
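Tris 100 mM pH 8.0; cpd + A647 stds pin-transferred; 15 min RT; CCD imager, ex 570/em 671. Output = A647-equivalent conc. per cpd conc.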
Fluorescein autfl – compound fluoresces in the fluorescein spectral region; max fluorescein-equivalent concentration, M; Compound autofluorescence, 480/540 nm, fluorescein-equivalent; hits give high values; 59,000 tested, 0.91% active; in the data active = max fluorescein-equivalent concentration above about 10 nM; inconclusive = between about 1.1 nM and that limit
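Read-out is intrinsic compound fluorescence at 480/540 nm (excitation/emission), expressed as dye-equivalent concentration using a fluorescein standard series run on every plate. Compounds sat 15 min at room temperature in 100 mM Tris, pH 8.0.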
TexasRed autofl – Texas Red region autofluorescence. Compound fluorescence, Texas Red channel, 547/618 nm; hits give high values. max dye-equivalent concentration, M. 59,000 tested, 0.06% active. AID 587; in the data active = max dye-equivalent concentration above about 10 nM; inconclusive = between about 1.1 nM and that limit
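Fluorescence at ex 547/em 618 nm, normalized against an on-plate Texas Red standard series to give dye-equivalent concentration per compound concentration. Buffer 100 mM Tris, pH 8.0; 15 min RT incubation before CCD imaging.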
A488 fluor – A488 region autofluorescence; compound autofluorescence, A488 spectral region, dye equivalency; Compound Type: qHTS ECL - MLSMR; AID 591; max dye equivalency, M; 59,000 tested, 0.1% active
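Compound autofluorescence was read in 100 mM Tris pH 8.0 after 15 min at room temperature, ex 480 nm/em 540 nm. Intensities were converted to A488 dye-equivalent concentration using an on-plate six-point A488 standard curve.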
Resorufin autofl – compounds fluorescent in resorufin spectral region. AID 588. Compound fluorescence, resorufin region 547/598 nm, buffer; hits give high values. max dye-equivalent concentration, M. 59,000 tested, 0.04% active
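Dye-equivalent concentration values derive from comparing each well's 547/598 nm fluorescence against resorufin standards included on every plate. Incubation was 15 min at room temperature in 100 mM Tris, pH 8.0.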
Rhodamine fluor – compound autofluorescence in rhodamine spectral region | AID 594 | 59,000 tested, 0.05% active | max dye-equivalent concentration, M | Rhodamine-region fluorescence, 547/598 nm, Tris buffer; hits give high values; in the data active = max dye-equivalent concentration above about 11 nM; inconclusive = between about 1.1 nM and that limit
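qHTS spectral profiling of compounds without any target or enzyme present, in pH 8.0 Tris buffer; plates were read after a 15-minute room-temperature incubation using the rhodamine-region filter set.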
An asterisk follows results filed as active; i = inactive; u = inconclusive. Compounds with a hit are over-represented: about 0.95% of the library has one in this group of screens. Unless noted, the rule behind the calls is not given here.

SMILES	A647 fluor	Fluorescein autfl	TexasRed autofl	A488 fluor	Resorufin autofl	Rhodamine fluor
CCOC(=O)c1c(C)oc2ccc(O)c(CN(C)C)c12	1.7e-08	u	i	i	i	i
CC(C)(C)OC(=O)N1CC=C2C(C#N)=C(N)C(C#N)(C#N)C(c3cccs3)C2C1 (stereo unspecified)	4.1e-08	1.8e-08M*	i	i	i	i
N#C[C@@H](Cc1ccc(O)c(O)c1)C(=O)N1CCc2ccccc21	2.2e-08	u	i	i	i	i
C=CCOC(=O)C(C#N)c1nc2ccccc2nc1N1CCN(Cc2ccccc2)CC1 (stereo unspecified)	1e-09	u	u	i	i	i
CN(C)c1ncc2nc(-c3cccs3)c(=O)n(CCc3ccccc3)c2n1	1.2e-08	i	u	i	i	i
NC([N-]/N=C/c1ccccn1)=[S]=[Fe].O=S(=O)(O)O	2.6e-08	u	i	i	i	i
CC[C@]1(O)C[C@H]2CN(CCc3c([nH]c4ccccc34)[C@](C(=O)OC)(c3cc4c(cc3OC)N(C=O)[C@H]3[C@@](O)(C(=O)OC)[C@H](OC(C)=O)[C@@]5(CC)C=CCN6CC[C@]43[C@H]65)C2)C1	2.1e-08	u	i	i	i	i
NC(=O)c1ncn([C@@H]2O[C@@H](CO)[C@@H](O)[C@H]2O)n1	2.6e-09	u	u	i	i	i
c1ccc(Cn2nnc3c(NCCN4CCOCC4)ncnc32)cc1	1.8e-08	i	i	i	i	i
CCOC(=O)c1cnc(-n2nc(C)cc2C)nc1NC1CCCCC1	4.7e-08	u	i	i	i	i
C=CCNc1nc(N)c(C(=O)Nc2cc(C)on2)s1	1e-09	i	i	i	i	i
O=C(NC1CCCC1)C(c1ccsc1)N(Cc1ccco1)C(=O)Cc1cccs1 (stereo unspecified)	5.8e-08	1.1e-08M*	i	i	i	i
Cc1c(CN2CCCCC2)c(O)n(CCCO)c(=O)c1C#N	3.9e-09	1.6e-08M*	u	i	i	i
CC1(C)Cc2c(c(-c3ccco3)[nH]c(=O)c2C#N)CS1	6.1e-09	8.7e-08M*	u	u	i	i
COc1ccc([C@@H]2OC[C@]3(COC(C)=O)[C@H](C)C=C(C)[C@@H]2[C@H]3C)cc1	2.3e-09	i	i	i	i	i
C[C@H](O)[C@H](O)[C@@H](O)c1cnc2nc(N)[nH]c(=O)c2n1	1e-09	i	i	i	i	i
C[C@@H]1C[C@@]2(C)Oc3ccccc3[C@H]3OC[C@]1(COC(=O)Nc1ccccc1)[C@@H](C)[C@@H]32	5.4e-09	i	u	i	i	i
CCCN1CCCc2cc(CN)ccc21	1e-09	3.3e-08M*	i	u	i	i
O=C(c1ccco1)[C@@H]1[C@@H]2C(=O)N(c3ccc(F)cc3)C(=O)[C@@H]2C2c3ccccc3C=CN21 (stereo partly specified)	5.7e-09	1.3e-08M*	u	i	i	i
CCNc1ncc2nc(-c3cn(C)c4ccccc34)c(=O)n(-c3ccccc3)c2n1	5.4e-09	1.1e-08M*	i	i	i	i
CCOC(=O)c1cnc(-n2nc(C)cc2C)nc1N(CC)CC	4.4e-08	1.1e-08M*	i	i	i	i
CCNc1ncc2nc(-c3ccc(OC)cc3)c(=O)n(-c3ccc(OC)cc3)c2n1	2.6e-09	i	i	i	i	i
CC(CS(=O)(=O)c1cccc2cccnc12)N1CCCCC1 (stereo unspecified)	4.8e-08	1.6e-08M*	i	i	i	i
COc1ccc(-c2ccc(-c3noc(-c4ccccc4C)n3)c(OC)n2)cc1	1e-09	1.2e-08M*	u	i	i	i
CC(C)COc1nc2ccccc2nc1C(C#N)C(=O)NC1CCCCC1 (stereo unspecified)	5.1e-08	7.3e-08M*	i	u	i	i
SMILES	A647 fluor	Fluorescein autfl	TexasRed autofl	A488 fluor	Resorufin autofl	Rhodamine fluor
O=C1NC(=O)C(c2ccccc2)(c2ccccc2)N1	1e-09	u	i	i	i	i
CCCCc1cc(=O)oc2c(CN(C)C)c(O)ccc12	2.7e-08	u	i	i	i	i
O=S(=O)(NC1CCCCCC1)c1cccc2cccnc12	4.9e-09	i	i	i	i	i
CC(=O)[C@@H]1[C@@H]2C(=O)N(c3ccc(F)c(Cl)c3)C(=O)[C@@H]2C2c3ccccc3C=CN21 (stereo partly specified)	3.5e-08	3.3e-08M*	u	u	u	u
CN1CC=C2C(C#N)=C(N)C(C#N)(C#N)C(CCc3ccccc3)C2C1 (stereo unspecified)	6.3e-09	4.3e-08M*	u	u	i	i
C[N@@+]1(CC[N@@+]2(C)CCC[C@H]2c2cccnc2)CCC[C@@H]1c1cccnc1	2.5e-09	i	i	i	i	i
Cc1nccn1-c1c2c(c(C#N)c3nc4ccccc4n13)CCCC2	2.1e-08	1.4e-08M*	u	i	i	i
CC1(C)CC(=O)C2=C(C1)OC(N)=C(C#N)C21CCN(Cc2ccccc2)CC1	3.7e-08	3.2e-08M*	i	u	i	i
CCN[C@@H]1C[C@H](N)[C@H](O[C@H]2OC(CN)=CC[C@H]2N)[C@@H](O)[C@H]1O[C@H]1OC[C@@](C)(O)[C@@H](NC)[C@@H]1O	1e-09	2.4e-08M*	i	i	i	i
CCOC(=O)N1CC=C2C(C#N)=C(N)C(C#N)(C#N)[C@H](c3ccc(OC(C)C)c(OCC)c3)[C@H]2C1	1e-09	i	i	i	i	i
COc1cccc2c1C(=N)c1c(O)c3c(c(O)c1C2=O)C[C@](O)(C(C)=O)C[C@@H]3O[C@H]1C[C@H](N)[C@@H](O)[C@H](C)O1	2e-08	i	1e-08M*	i	i	u
CN1CCc2c(sc3c2C(=O)NC(/C=C/c2ccco2)N3)C1 (stereo unspecified)	4.3e-08	1.3e-08M*	i	i	i	i

From PubChem BioAssay
